# Laboratory results taken from the supplement of paper PMC4466140.
# B1: unnamed (peptide)
# chain: SSAAPPPPPRRATPE
# B2: unnamed (peptide)
# chain: TTAPALPSLPPPPLL
# How the values were obtained:
# Test in all cases: SPOT peptide array binding signal intensity (averaged, normalized) (arbitrary units (background-subtracted, floor 0; scale differs between SH3 domains)); higher = stronger binding of the SH3 domain to the peptide
# AgAbp1 = target: AgAbp1
# Method in brief: (§1)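 Cellulose membranes carried synthetic 15-mer peptides with cysteines swapped for serines. These were incubated overnight at 4°C with 10 μg/ml of GST-fused SH3 domains from four yeast species in TBS-based blocking buffer. Binding signal, detected with anti-GST antibody and quantified in Genespotter, is the normalized, background-subtracted spot intensity averaged over replicates, in arbitrary units specific to each domain.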
# AgBbc1 = target: AgBbc1
# Method in brief: as §1
# AgBem1-D1 = target: AgBem1-D1
# Method in brief: as §1
# AgBzz1-D1 = target: AgBzz1-D1
# Method in brief: as §1
# AgBzz1-D2 = target: AgBzz1-D2
# Method in brief: as §1
# AgCyk3 = target: AgCyk3
# Method in brief: as §1
# AgFus1 = target: AgFus1
# Method in brief: as §1
# AgHof1 = target: AgHof1
# Method in brief: as §1
# AgHse1 = target: AgHse1
# Method in brief: as §1
# AgLsb1 = target: AgLsb1
# Method in brief: as §1
# AgLsb4 = target: AgLsb4
# Method in brief: as §1
# AgMyo5 = target: AgMyo5
# Method in brief: as §1
# AgNbp2 = target: AgNbp2
# Method in brief: as §1
# AgRvs167 = target: AgRvs167
# Method in brief: as §1
# AgSho1 = target: AgSho1
# Method in brief: as §1
# AgSla1-D1-D2 = target: AgSla1-D1-D2
# Method in brief: as §1
# AgSla1-D3 = target: AgSla1-D3
# Method in brief: as §1
# CaAbp1-D1 = target: CaAbp1-D1
# Method in brief: as §1
# CaAbp1-D2 = target: CaAbp1-D2
# Method in brief: as §1
# CaBbc1 = target: CaBbc1
# Method in brief: as §1
# CaBem1-D1 = target: CaBem1-D1
# Method in brief: as §1
# CaBzz1-D1 = target: CaBzz1-D1
# Method in brief: as §1
# CaBzz1-D2 = target: CaBzz1-D2
# Method in brief: as §1
# CaCyk3 = target: CaCyk3
# Method in brief: as §1
# CaFus1 = target: CaFus1
# Method in brief: as §1
# CaHof1 = target: CaHof1
# Method in brief: as §1
# CaHse1 = target: CaHse1
# Method in brief: as §1
# CaLsb1 = target: CaLsb1
# Method in brief: as §1
# CaLsb4 = target: CaLsb4
# Method in brief: as §1
# CaMyo5 = target: CaMyo5
# Method in brief: as §1
# CaNbp2 = target: CaNbp2
# Method in brief: as §1
# CaRvs167 = target: CaRvs167
# Method in brief: as §1
# CaRvs167-3 = target: CaRvs167-3
# Method in brief: as §1
# CaSho1 = target: CaSho1
# Method in brief: as §1
# CaSla1-D1-D2 = target: CaSla1-D1-D2
# Method in brief: as §1
# CaSla1-D3 = target: CaSla1-D3
# Method in brief: as §1
# ScAbp1 = target: ScAbp1
# Method in brief: as §1
# ScBbc1 = target: ScBbc1
# Method in brief: as §1
# ScBem1-D1 = target: ScBem1-D1
# Method in brief: as §1
# ScBzz1-D1 = target: ScBzz1-D1
# Method in brief: as §1
# ScBzz1-D2 = target: ScBzz1-D2
# Method in brief: as §1
# ScCyk3 = target: ScCyk3
# Method in brief: as §1
# ScFus1 = target: ScFus1
# Method in brief: as §1
# ScHof1 = target: ScHof1
# Method in brief: as §1
# ScHse1 = target: ScHse1
# Method in brief: as §1
# ScLsb1 = target: ScLsb1
# Method in brief: as §1
# ScLsb2 = target: ScLsb2
# Method in brief: as §1
# ScLsb3 = target: ScLsb3
# Method in brief: as §1
# ScLsb4 = target: ScLsb4
# Method in brief: as §1
# ScMyo3 = target: ScMyo3
# Method in brief: as §1
# ScMyo5 = target: ScMyo5
# Method in brief: as §1
# ScNbp2 = target: ScNbp2
# Method in brief: as §1
# ScPex13 = target: ScPex13
# Method in brief: as §1
# ScRvs167 = target: ScRvs167
# Method in brief: as §1
# ScSho1 = target: ScSho1
# Method in brief: as §1
# ScSla1-D1-D2 = target: ScSla1-D1-D2
# Method in brief: as §1
# ScSla1-D3 = target: ScSla1-D3
# Method in brief: as §1
# SpAbp1-D1 = target: SpAbp1-D1
# Method in brief: as §1
# SpBbc1 = target: SpBbc1
# Method in brief: as §1
# SpBzz1-D1 = target: SpBzz1-D1
# Method in brief: as §1
# SpBzz1-D2 = target: SpBzz1-D2
# Method in brief: as §1
# SpCyk3 = target: SpCyk3
# Method in brief: as §1
# SpHof1 = target: SpHof1
# Method in brief: as §1
# SpHof1-2 = target: SpHof1-2
# Method in brief: as §1
# SpHof1-3 = target: SpHof1-3
# Method in brief: as §1
# SpHse1 = target: SpHse1
# Method in brief: as §1
# SpLsb1 = target: SpLsb1
# Method in brief: as §1
# SpLsb4 = target: SpLsb4
# Method in brief: as §1
# SpMyo1 = target: SpMyo1
# Method in brief: as §1
# SpNbp2 = target: SpNbp2
# Method in brief: as §1
# SpPex13 = target: SpPex13
# Method in brief: as §1
# SpRvs167 = target: SpRvs167
# Method in brief: as §1
# SpSla1-D1-D2 = target: SpSla1-D1-D2
# Method in brief: as §1
# SpSla1-D3 = target: SpSla1-D3
# Method in brief: as §1
binder,measurement,setting,value
B1,SPOT peptide array binding signal intensity,AgAbp1,0.5
same,SPOT peptide array binding signal intensity,AgBbc1,602
same,SPOT peptide array binding signal intensity,AgBem1-D1,≤ 0
same,SPOT peptide array binding signal intensity,AgBzz1-D1,122
same,SPOT peptide array binding signal intensity,AgBzz1-D2,18
same,SPOT peptide array binding signal intensity,AgCyk3,≤ 0
same,SPOT peptide array binding signal intensity,AgFus1,4
same,SPOT peptide array binding signal intensity,AgHof1,0.5
same,SPOT peptide array binding signal intensity,AgHse1,11
same,SPOT peptide array binding signal intensity,AgLsb1,355
same,SPOT peptide array binding signal intensity,AgLsb4,1120
same,SPOT peptide array binding signal intensity,AgMyo5,8
same,SPOT peptide array binding signal intensity,AgNbp2,0.5
same,SPOT peptide array binding signal intensity,AgRvs167,446
same,SPOT peptide array binding signal intensity,AgSho1,3
same,SPOT peptide array binding signal intensity,AgSla1-D1-D2,1
same,SPOT peptide array binding signal intensity,AgSla1-D3,12
same,SPOT peptide array binding signal intensity,CaAbp1-D1,28.5
same,SPOT peptide array binding signal intensity,CaAbp1-D2,23
same,SPOT peptide array binding signal intensity,CaBbc1,268
same,SPOT peptide array binding signal intensity,CaBem1-D1,≤ 0
same,SPOT peptide array binding signal intensity,CaBzz1-D1,1350
same,SPOT peptide array binding signal intensity,CaBzz1-D2,293
same,SPOT peptide array binding signal intensity,CaCyk3,≤ 0
same,SPOT peptide array binding signal intensity,CaFus1,134
same,SPOT peptide array binding signal intensity,CaHof1,31
same,SPOT peptide array binding signal intensity,CaHse1,6
same,SPOT peptide array binding signal intensity,CaLsb1,0.5
same,SPOT peptide array binding signal intensity,CaLsb4,3810
same,SPOT peptide array binding signal intensity,CaMyo5,0.5
B2,SPOT peptide array binding signal intensity,AgAbp1,0.5
same,SPOT peptide array binding signal intensity,AgBbc1,≤ 0
same,SPOT peptide array binding signal intensity,AgBem1-D1,≤ 0
same,SPOT peptide array binding signal intensity,AgBzz1-D1,22
same,SPOT peptide array binding signal intensity,AgBzz1-D2,25
same,SPOT peptide array binding signal intensity,AgCyk3,≤ 0
same,SPOT peptide array binding signal intensity,AgFus1,≤ 0
same,SPOT peptide array binding signal intensity,AgHof1,1690
same,SPOT peptide array binding signal intensity,AgHse1,≤ 0
same,SPOT peptide array binding signal intensity,AgLsb1,≤ 0
same,SPOT peptide array binding signal intensity,AgLsb4,≤ 0
same,SPOT peptide array binding signal intensity,AgMyo5,3050
same,SPOT peptide array binding signal intensity,AgNbp2,≤ 0
same,SPOT peptide array binding signal intensity,AgRvs167,0.667
same,SPOT peptide array binding signal intensity,AgSho1,≤ 0
same,SPOT peptide array binding signal intensity,AgSla1-D1-D2,≤ 0
same,SPOT peptide array binding signal intensity,AgSla1-D3,3
same,SPOT peptide array binding signal intensity,CaAbp1-D1,5
same,SPOT peptide array binding signal intensity,CaAbp1-D2,21
same,SPOT peptide array binding signal intensity,CaBbc1,3
same,SPOT peptide array binding signal intensity,CaBem1-D1,≤ 0
same,SPOT peptide array binding signal intensity,CaBzz1-D1,3.5
same,SPOT peptide array binding signal intensity,CaBzz1-D2,≤ 0
same,SPOT peptide array binding signal intensity,CaCyk3,≤ 0
same,SPOT peptide array binding signal intensity,CaFus1,≤ 0
same,SPOT peptide array binding signal intensity,CaHof1,873
same,SPOT peptide array binding signal intensity,CaHse1,5.75
same,SPOT peptide array binding signal intensity,CaLsb1,0.5
same,SPOT peptide array binding signal intensity,CaLsb4,≤ 0
same,SPOT peptide array binding signal intensity,CaMyo5,1950
same,SPOT peptide array binding signal intensity,CaNbp2,≤ 0
same,SPOT peptide array binding signal intensity,CaRvs167,1
same,SPOT peptide array binding signal intensity,CaRvs167-3,1
same,SPOT peptide array binding signal intensity,CaSho1,≤ 0
same,SPOT peptide array binding signal intensity,CaSla1-D1-D2,≤ 0
same,SPOT peptide array binding signal intensity,CaSla1-D3,0.25
same,SPOT peptide array binding signal intensity,ScAbp1,1
same,SPOT peptide array binding signal intensity,ScBbc1,1
same,SPOT peptide array binding signal intensity,ScBem1-D1,2
same,SPOT peptide array binding signal intensity,ScBzz1-D1,190
same,SPOT peptide array binding signal intensity,ScBzz1-D2,≤ 0
same,SPOT peptide array binding signal intensity,ScCyk3,≤ 0
same,SPOT peptide array binding signal intensity,ScFus1,≤ 0
same,SPOT peptide array binding signal intensity,ScHof1,2250
same,SPOT peptide array binding signal intensity,ScHse1,≤ 0
same,SPOT peptide array binding signal intensity,ScLsb1,≤ 0
same,SPOT peptide array binding signal intensity,ScLsb2,≤ 0
same,SPOT peptide array binding signal intensity,ScLsb3,≤ 0
same,SPOT peptide array binding signal intensity,ScLsb4,≤ 0
same,SPOT peptide array binding signal intensity,ScMyo3,2800
same,SPOT peptide array binding signal intensity,ScMyo5,2300
same,SPOT peptide array binding signal intensity,ScNbp2,≤ 0
same,SPOT peptide array binding signal intensity,ScPex13,214
same,SPOT peptide array binding signal intensity,ScRvs167,≤ 0
same,SPOT peptide array binding signal intensity,ScSho1,42
same,SPOT peptide array binding signal intensity,ScSla1-D1-D2,≤ 0
same,SPOT peptide array binding signal intensity,ScSla1-D3,1.5
same,SPOT peptide array binding signal intensity,SpAbp1-D1,≤ 0
same,SPOT peptide array binding signal intensity,SpBbc1,7.5
same,SPOT peptide array binding signal intensity,SpBzz1-D1,124
same,SPOT peptide array binding signal intensity,SpBzz1-D2,≤ 0
same,SPOT peptide array binding signal intensity,SpCyk3,1
same,SPOT peptide array binding signal intensity,SpHof1,≤ 0
same,SPOT peptide array binding signal intensity,SpHof1-2,39.8
same,SPOT peptide array binding signal intensity,SpHof1-3,≤ 0
same,SPOT peptide array binding signal intensity,SpHse1,≤ 0
same,SPOT peptide array binding signal intensity,SpLsb1,≤ 0
same,SPOT peptide array binding signal intensity,SpLsb4,≤ 0
same,SPOT peptide array binding signal intensity,SpMyo1,1940
same,SPOT peptide array binding signal intensity,SpNbp2,≤ 0
same,SPOT peptide array binding signal intensity,SpPex13,11
same,SPOT peptide array binding signal intensity,SpRvs167,≤ 0
same,SPOT peptide array binding signal intensity,SpSla1-D1-D2,4
same,SPOT peptide array binding signal intensity,SpSla1-D3,2
